Measured values from PubChem BioAssay (EPA / NIEHS).
The source made the active and inactive calls. Rule for the calls: active = hit-call score of the fitted dose curve at least 0.9, where 1 is the maximum; inactive = score below 0.9.

What was measured:
Conditions in all cases: mRNA level, 48 h; actives raise or lower the signal
[1] = read-out: Potassium channel subfamily K member 1 (KCNK1), KCNK1 (gene 3775); assay: LTEA_HepaRG_KCNK1: Life Technologies and Expression Analysis (LTEA) Assay for Potassium channel subfamily K member 1 (KCNK1) using HepaRG (AID 2283511)
How it was run: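 KCNK1 transcript measured by TaqMan qRT-PCR against three housekeeping genes, after HepaRG cells were treated 48 h with eight half-log concentrations (top 100 uM, 0.5% DMSO). Curves fitted bidirectionally relative to vehicle.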

[2] = read-out: Keratin 19 (KRT19), KRT19 (gene 3880); assay: LTEA_HepaRG_KRT19: Life Technologies and Expression Analysis (LTEA) Assay for Keratin 19 (KRT19) using HepaRG (AID 2283512)
How it was run: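 KRT19 transcript levels, measured by Fluidigm qRT-PCR against three housekeeping genes, are fitted for gain or loss of signal relative to DMSO. Human HepaRG cells receive test chemicals (top 100 uM, half-log steps, 0.5% DMSO) for 48 hours.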

[3] = read-out: JUN Transcription Factor, JUN (gene 3725); assay: LTEA_HepaRG_JUN: Life Technologies and Expression Analysis (LTEA) Assay for JUN Transcription Factor using HepaRG (AID 2283513)
How it was run: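 Read-out is JUN transcript level by TaqMan qRT-PCR, normalized to ACTB, GAPDH and POLR2A, after 48 h chemical treatment of HepaRG cells. Concentration-response spanned eight half-log points up to 100 uM in 0.5% DMSO.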

[4] = read-out: Lipase C (LIPC), LIPC (gene 3990); assay: LTEA_HepaRG_LIPC: Life Technologies and Expression Analysis (LTEA) Assay for Lipase C (LIPC) using HepaRG (AID 2283514)
How it was run: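 LIPC expression was quantified by qRT-PCR against three housekeeping genes (ACTB, GAPDH, POLR2A). Differentiated human HepaRG cells received eight half-log doses (top 100 uM, 0.5% DMSO) in duplicate for 48 h; fitting bidirectional relative to DMSO.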

[5] = read-out: MicroRNA 122 (MIR122), gene 406906; assay: LTEA_HepaRG_MIR122: Life Technologies and Expression Analysis (LTEA) Assay for MicroRNA 122 (MIR122) using HepaRG (AID 2283516); note: the transcript read is the microRNA miR-122
How it was run: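 Human liver HepaRG cultures receive test chemicals for 48 h at eight half-log concentrations from 100 uM. Expression is quantified by qRT-PCR with ACTB/GAPDH/POLR2A normalization and fitted bidirectionally against 0.5% DMSO.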

[6] = read-out: matrix metalloproteinase-10 (MMP10), MMP10 (gene 4319); assay: LTEA_HepaRG_MMP10: Life Technologies and Expression Analysis (LTEA) Assay for matrix metalloproteinase-10 (MMP10) using HepaRG (AID 2283517)
How it was run: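 Expression measured by TaqMan qRT-PCR with ACTB/GAPDH/POLR2A normalisation after 48 h chemical exposure of HepaRG cells. Eight half-log concentrations, top 100 uM, 0.5% DMSO vehicle, duplicates; gain or loss fitted against vehicle.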

MYC, MYC (gene 4609) = assay: LTEA_HepaRG_MYC: Life Technologies and Expression Analysis (LTEA) Assay for MYC using HepaRG (AID 2283518)
How it was run: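 HepaRG, ~100,000 cells/well, collagen I; 48 h plating; serum-free induction medium; 48 h dosing, duplicate, 100 uM top, half-log, 0.5% DMSO; total RNA → qRT-PCR MYC; gain/loss fit vs DMSO.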

[7] = read-out: matrix metalloproteinase-3 (MMP3), MMP3 (gene 4314); assay: LTEA_HepaRG_MMP3: Life Technologies and Expression Analysis (LTEA) Assay for matrix metalloproteinase-3 (MMP3) using HepaRG (AID 2283519)
How it was run: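 Fluidigm-based TaqMan qRT-PCR, normalized to ACTB, GAPDH and POLR2A and fitted bidirectionally versus 0.5% DMSO, measured transcript levels. Treatment: duplicate 48 h exposures of HepaRG cells, ~100,000/well, to eight half-log concentrations topping at 100 uM.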

[8] = read-out: Paternally Expressed 10 (PEG10), PEG10 (gene 23089); assay: LTEA_HepaRG_PEG10: Life Technologies and Expression Analysis (LTEA) Assay for Paternally Expressed 10 (PEG10) using HepaRG (AID 2283520);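 for AC50: PEG10 transcript by qRT-PCR normalised to ACTB GAPDH and POLR2A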
How it was run: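 Human HepaRG cultures are dosed for 48 h across an eight-point half-log series starting at 100 uM, with 0.5% DMSO as vehicle and baseline. Gain or loss of PEG10 transcript is measured by qRT-PCR and fitted in both directions.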

[9] = read-out: Protein phosphatase 2A (PPP2R4), PTPA (gene 5524); assay: LTEA_HepaRG_PPP2R4: Life Technologies and Expression Analysis (LTEA) Assay for Protein phosphatase 2A (PPP2R4) using HepaRG (AID 2283522)
How it was run: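 Cells were plated, cultured 48 h, switched to serum-free induction medium, then dosed for 48 h (8 points, max 100 uM, 0.5% DMSO). RNA was isolated and PPP2R4 expression measured by TaqMan qRT-PCR.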

[10] = read-out: Phosphatase and tensin (PTEN), PTEN (gene 5728); assay: LTEA_HepaRG_PTEN: Life Technologies and Expression Analysis (LTEA) Assay for Phosphatase and tensin (PTEN) using HepaRG (AID 2283523)
How it was run: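 Read-out: TaqMan qRT-PCR of PTEN transcript, normalized to three housekeeping genes, fitted in both directions against 0.5% DMSO. Differentiated human HepaRG cultures received chemicals for 48 h, eight-point half-log series topping at 100 uM.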

[11] = read-out: solute carrier (SLC22A1), SLC22A1 (gene 6580); assay: LTEA_HepaRG_SLC22A1: Life Technologies and Expression Analysis (LTEA) Assay for solute carrier (SLC22A1) using HepaRG (AID 2283524)
How it was run: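 Transcript level of SLC22A1 quantified by qRT-PCR (normalized to three housekeeping genes) after 48 h chemical exposure of HepaRG cells, eight concentrations up to 100 µM, half-log steps, 0.5% DMSO vehicle. Gain or loss relative to DMSO fitted bidirectionally.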

[12] = read-out: Pyruvate Dehydrogenase Kinase 4 (PDK4), PDK4 (gene 5166); assay: LTEA_HepaRG_PDK4: Life Technologies and Expression Analysis (LTEA) Assay for Pyruvate Dehydrogenase Kinase 4 (PDK4) using HepaRG (AID 2283525)
How it was run: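 Readout is qRT-PCR of PDK4 transcript, normalized to three housekeeping genes, with bidirectional fitting against 0.5% DMSO vehicle. Differentiated HepaRG cells were treated 48 h in serum-free induction medium, duplicate wells, eight-point half-log series topping at 100 uM.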

[13] = read-out: succinate dehydrogenase complex iron sulfur subunit B (SDHB), SDHB (gene 6390); assay: LTEA_HepaRG_SDHB: Life Technologies and Expression Analysis (LTEA) Assay for succinate dehydrogenase complex iron sulfur subunit B (SDHB) using HepaRG (AID 2283528)
How it was run: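 HepaRG, 48 h exposure, 8-pt half-log series from 100 uM in 0.5% DMSO, duplicates. Readout: SDHB mRNA by Fluidigm qRT-PCR vs housekeeping genes; bidirectional fit relative to DMSO.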

[14] = read-out: Signal transducer and activator of transcription 3 (Homo sapiens) (UniProt P40763); assay: LTEA_HepaRG_STAT3: Life Technologies and Expression Analysis (LTEA) Assay for Signal transducer and activator of transcription (STAT3) using HepaRG (AID 2283529)
How it was run: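 STAT3 transcript quantified by qRT-PCR against three housekeeping genes (ACTB, GAPDH, POLR2A), fitted both directions relative to DMSO. HepaRG cultures exposed 48 h to eight half-log concentrations, top 100 uM, 0.5% DMSO, serum-free induction medium.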

[15] = read-out: solute carrier (SLCO1B1), SLCO1B1 (gene 10599); assay: LTEA_HepaRG_SLCO1B1: Life Technologies and Expression Analysis (LTEA) Assay for solute carrier (SLCO1B1) using HepaRG (AID 2283530)
How it was run: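 HepaRG, serum-free induction medium, 48 h dosing, 8-pt half-log from 100 uM, 0.5% DMSO vehicle, duplicates. Readout: SLCO1B1 mRNA, qRT-PCR, ACTB/GAPDH/POLR2A normalization; up or down fit vs DMSO.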

[16] = read-out: Nuclear factor NF-kappa-B p105 subunit (Homo sapiens) (UniProt P19838); assay: LTEA_HepaRG_NFKB1: Life Technologies and Expression Analysis (LTEA) Assay for Nuclear Factor Kappa B Subunit 1 (NFKB1) using HepaRG (AID 2283521)
How it was run: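 Differentiated human HepaRG cells were exposed for 48 h in serum-free induction medium to eight concentrations (top 100 uM, half-log steps, 0.5% DMSO), in duplicate. NFKB1 mRNA was measured by TaqMan qRT-PCR, normalized to ACTB/GAPDH/POLR2A, and fitted bidirectionally against DMSO.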

[17] = read-out: Nuclear factor erythroid 2-related factor 2 (Homo sapiens) (UniProt Q16236); assay: LTEA_HepaRG_NFE2L2: Life Technologies and Expression Analysis (LTEA) Assay for Nuclear factor erythroid 2-related factor 2 (NFE2L2) Transcription Factor using HepaRG (AID 2283527);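 for outcome: TaqMan qRT-PCR transcript level normalised to ACTB GAPDH and POLR2A housekeeping genes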
How it was run: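 NFE2L2 transcript level was read by qRT-PCR (housekeeping ACTB/GAPDH/POLR2A normalisation) after 48 h chemical treatment of HepaRG in serum-free induction medium. Duplicate 8-point half-log curves, top 100 uM, 0.5% DMSO vehicle; up- or down-regulation fitted against vehicle.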

[18] = read-out: NAD(P)H dehydrogenase [quinone] 1 (NQO1), NQO1 (gene 1728); assay: LTEA_HepaRG_NQO1: Life Technologies and Expression Analysis (LTEA) Assay for NAD(P)H dehydrogenase [quinone] 1 (NQO1) using HepaRG (AID 2283526)
How it was run: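 Transcript induction or suppression is quantified by qRT-PCR in human HepaRG liver cells dosed for 48 hours. Eight half-log concentrations topping at 100 uM are used, with 0.5% DMSO as vehicle and baseline.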

Chain of Signal transducer and activator of transcription 3 (Homo sapiens) (P40763 whole entry, looked up): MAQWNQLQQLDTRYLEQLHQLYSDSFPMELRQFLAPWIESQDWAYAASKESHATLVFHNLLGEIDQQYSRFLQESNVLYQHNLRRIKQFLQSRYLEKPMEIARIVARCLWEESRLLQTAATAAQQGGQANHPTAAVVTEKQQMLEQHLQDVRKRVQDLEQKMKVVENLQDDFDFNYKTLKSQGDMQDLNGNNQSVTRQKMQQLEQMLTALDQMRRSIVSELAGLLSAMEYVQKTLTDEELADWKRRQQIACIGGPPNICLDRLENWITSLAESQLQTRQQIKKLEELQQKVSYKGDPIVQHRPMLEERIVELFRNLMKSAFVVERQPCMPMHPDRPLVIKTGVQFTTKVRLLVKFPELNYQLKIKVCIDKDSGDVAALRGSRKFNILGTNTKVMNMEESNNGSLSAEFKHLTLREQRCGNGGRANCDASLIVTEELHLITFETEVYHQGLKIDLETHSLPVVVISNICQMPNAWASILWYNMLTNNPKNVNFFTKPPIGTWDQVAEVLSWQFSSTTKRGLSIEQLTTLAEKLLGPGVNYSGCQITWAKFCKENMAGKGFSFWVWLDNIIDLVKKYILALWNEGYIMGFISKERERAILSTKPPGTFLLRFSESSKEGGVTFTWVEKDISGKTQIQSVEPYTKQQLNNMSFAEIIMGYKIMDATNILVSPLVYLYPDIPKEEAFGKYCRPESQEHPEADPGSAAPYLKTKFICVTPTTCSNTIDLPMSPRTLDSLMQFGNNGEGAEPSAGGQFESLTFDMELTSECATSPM
Chain of Nuclear factor erythroid 2-related factor 2 (Homo sapiens) (Q16236 whole entry, looked up): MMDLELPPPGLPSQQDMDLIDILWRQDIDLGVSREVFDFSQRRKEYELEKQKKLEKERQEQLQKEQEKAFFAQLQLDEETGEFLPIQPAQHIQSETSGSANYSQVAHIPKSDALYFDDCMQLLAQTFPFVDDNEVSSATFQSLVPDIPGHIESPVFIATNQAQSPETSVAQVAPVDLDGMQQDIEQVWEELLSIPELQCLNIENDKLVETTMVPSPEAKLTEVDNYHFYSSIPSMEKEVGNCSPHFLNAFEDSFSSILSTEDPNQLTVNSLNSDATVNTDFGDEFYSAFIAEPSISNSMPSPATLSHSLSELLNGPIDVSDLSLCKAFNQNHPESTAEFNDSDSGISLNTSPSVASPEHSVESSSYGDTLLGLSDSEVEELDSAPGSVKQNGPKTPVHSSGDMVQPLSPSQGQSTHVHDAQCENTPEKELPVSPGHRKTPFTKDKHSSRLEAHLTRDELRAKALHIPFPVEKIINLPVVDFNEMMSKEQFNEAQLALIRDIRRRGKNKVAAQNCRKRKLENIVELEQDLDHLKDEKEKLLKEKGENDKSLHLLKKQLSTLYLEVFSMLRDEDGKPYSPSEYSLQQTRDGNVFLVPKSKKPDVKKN
Chain of Nuclear factor NF-kappa-B p105 subunit (Homo sapiens) (P19838 whole entry, looked up): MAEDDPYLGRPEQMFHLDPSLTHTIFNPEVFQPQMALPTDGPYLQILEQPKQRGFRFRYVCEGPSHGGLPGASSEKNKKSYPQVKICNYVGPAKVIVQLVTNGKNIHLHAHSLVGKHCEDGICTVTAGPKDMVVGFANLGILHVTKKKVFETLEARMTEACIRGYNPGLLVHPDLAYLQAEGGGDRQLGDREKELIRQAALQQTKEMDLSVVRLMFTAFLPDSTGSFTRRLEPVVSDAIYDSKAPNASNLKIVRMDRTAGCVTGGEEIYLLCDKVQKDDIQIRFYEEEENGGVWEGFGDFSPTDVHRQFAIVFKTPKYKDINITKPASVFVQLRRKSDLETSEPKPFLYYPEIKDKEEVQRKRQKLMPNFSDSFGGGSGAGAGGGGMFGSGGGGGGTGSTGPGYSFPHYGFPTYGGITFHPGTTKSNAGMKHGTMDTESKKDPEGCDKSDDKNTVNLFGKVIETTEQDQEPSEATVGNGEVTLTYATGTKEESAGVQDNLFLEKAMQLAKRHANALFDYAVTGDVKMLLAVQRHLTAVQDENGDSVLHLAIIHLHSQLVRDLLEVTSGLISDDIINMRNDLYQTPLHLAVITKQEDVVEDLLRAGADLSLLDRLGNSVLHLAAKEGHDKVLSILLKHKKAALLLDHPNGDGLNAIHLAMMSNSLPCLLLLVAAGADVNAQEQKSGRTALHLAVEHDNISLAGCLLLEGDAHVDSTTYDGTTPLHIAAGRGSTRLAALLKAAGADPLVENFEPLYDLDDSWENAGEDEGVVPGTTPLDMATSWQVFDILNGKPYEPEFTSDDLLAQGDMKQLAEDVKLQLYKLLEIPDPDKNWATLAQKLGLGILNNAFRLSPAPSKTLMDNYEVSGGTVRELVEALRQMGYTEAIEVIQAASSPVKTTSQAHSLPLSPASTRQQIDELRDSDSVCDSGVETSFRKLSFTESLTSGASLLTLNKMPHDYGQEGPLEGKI

CC(=O)OC[C@H]1O[C@@](COC(C)=O)(O[C@H]2O[C@H](COC(C)=O)[C@@H](OC(C)=O)[C@H](OC(C)=O)[C@H]2OC(C)=O)[C@@H](OC(C)=O)[C@@H]1OC(C)=O
outcome [1]: inactive | outcome [2]: inactive | outcome [3]: inactive | outcome [4]: inactive | outcome [5]: inactive | outcome [6]: inactive | outcome (MYC, MYC (gene 4609)): inactive | outcome [7]: inactive | outcome [8]: inactive | outcome [9]: inactive | outcome [10]: inactive | outcome [11]: inactive | outcome [12]: inactive | outcome [13]: inactive | outcome [14]: inactive | outcome [15]: inactive

Cc1ccc(S(=O)(=O)O)cc1C
outcome [1]: inactive | outcome [2]: inactive | outcome [3]: inactive | outcome [4]: inactive | outcome [5]: inactive | outcome [6]: inactive | outcome (MYC, MYC (gene 4609)): inactive | outcome [7]: inactive | outcome [8]: inactive | outcome [9]: inactive | outcome [10]: inactive | outcome [11]: inactive | outcome [12]: inactive | outcome [13]: inactive | outcome [14]: inactive | outcome [15]: inactive

CCNc1ccccc1
outcome [1]: inactive | outcome [2]: inactive | outcome [3]: inactive | outcome [4]: inactive | outcome [5]: inactive | outcome [6]: inactive | outcome (MYC, MYC (gene 4609)): inactive | outcome [7]: inactive | outcome [8]: inactive | outcome [16]: inactive | outcome [9]: inactive | outcome [10]: inactive | outcome [11]: inactive | outcome [12]: inactive | outcome [13]: inactive | outcome [14]: inactive | outcome [15]: inactive

Cc1[nH]cnc1C[C@H]1CCc2c(C)c3ccccc3n2C1=O
AC50 [1]: 58.7 µM (active) | AC50 [2]: 11.5 µM (active) | AC50 [3]: 44.5 µM (active) | AC50 [4]: 27.7 µM (active) | AC50 [5]: 14.1 µM (active) | AC50 [6]: 70.1 µM (active) | AC50 (MYC, MYC (gene 4609)): 31.4 µM (active) | AC50 [7]: 77.3 µM (active) | AC50 [8]: 20.8 µM (active) | AC50 [9]: 73.1 µM (active) | AC50 [10]: 79.3 µM (active) | AC50 [11]: 29 µM (active) | AC50 [12]: 68.3 µM (active) | AC50 [17]: 44.5 µM (active) | AC50 [13]: 81.5 µM (active) | outcome [14]: inactive | AC50 [15]: 21.5 µM (active)

COc1ccc2sc(C(=O)Nc3nnn[nH]3)c(OC(C)C)c2c1
AC50 [1]: 28.1 µM (active) | outcome [2]: inactive | outcome [3]: inactive | outcome [4]: inactive | AC50 [5]: 80.2 µM (active) | outcome [6]: inactive | AC50 (MYC, MYC (gene 4609)): 38 µM (active) | AC50 [7]: 27.1 µM (active) | AC50 [8]: 35.8 µM (active) | outcome [9]: inactive | outcome [10]: inactive | AC50 [11]: 97.4 µM (active) | AC50 [12]: 32.5 µM (active) | outcome [13]: inactive | outcome [14]: inactive | AC50 [15]: 81.7 µM (active)

Cn1c(=O)c2c(ncn2C)n(C)c1=O
outcome [1]: inactive | outcome [2]: inactive | outcome [3]: inactive | outcome [4]: inactive | outcome [5]: inactive | outcome [6]: inactive | outcome (MYC, MYC (gene 4609)): inactive | outcome [7]: inactive | outcome [8]: inactive | outcome [9]: inactive | outcome [11]: inactive | outcome [12]: inactive | outcome [18]: inactive | outcome [17]: inactive | outcome [13]: inactive | outcome [14]: inactive | outcome [15]: inactive
